# Test results as given in the supplement of paper PMC8728848.
# This is one part of a sample in which the strongest signals are shown more often than they occur.
# Columns and labels:
# Assay in all cases: glycan array binding signal (z-score within array); higher = stronger binding
# Conditions in all cases: glycan notation: IUPAC condensed, linker removed
# [1] = target: Gal(b1-4)GlcNAc(b1-6)GalNAc
# In short: (§1)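 Columns mapping to the same glycan were averaged after glycan names were converted to IUPAC-condensed notation. The data come from 3228 arrays in the Consortium for Functional Glycomics database, limited to those with an available protein sequence. Binding is reported as a within-array Z-score averaged across arrays of one protein sequence and across linkers.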
# Gal6S(b1-4)Glc6S = target: Gal6S(b1-4)Glc6S
# In short: as §1
# GalNAc(b1-3)Gal = target: GalNAc(b1-3)Gal
# In short: as §1
# GalNAc3S(b1-4)GlcNAc = target: GalNAc3S(b1-4)GlcNAc
# In short: as §1
# GlcA(b1-3)GlcNAc = target: GlcA(b1-3)GlcNAc
# In short: as §1
# [2] = target: GlcNAc(a1-4)Gal(b1-4)GlcNAc(b1-3)Gal(b1-4)GlcNAc
# In short: as §1
# [3] = target: GlcNAc(a1-4)Gal(b1-4)GlcNAc(b1-3)Gal(b1-4)GlcNAc(b1-3)Gal(b1-4)GlcNAc
# In short: as §1
# [4] = target: GlcNAc(b1-3)Gal(b1-4)GlcNAc(b1-3)Gal(b1-4)GlcNAc
# In short: as §1
# [5] = target: GlcNAc(b1-3)Gal(b1-4)GlcNAc(b1-3)Gal(b1-4)GlcNAc(b1-3)Gal(b1-4)GlcNAc(b1-2)Man(a1-3)[GlcNAc(b1-3)Gal(b1-4)GlcNAc(b1-3)Gal(b1-4)GlcNAc(b1-3)Gal(b1-4)GlcNAc(b1-2)Man(a1-6)]Man(b1-4)GlcNAc(b1-4)[Fuc(a1-6)]GlcNAc
# In short: as §1
# [6] = target: GlcNAc(b1-3)[GlcNAc(b1-6)]Gal(b1-4)GlcNAc
# In short: as §1
# Neu5Ac(a2-3)Gal = target: Neu5Ac(a2-3)Gal
# In short: as §1
# [7] = target: Neu5Ac(a2-3)Gal(b1-3)GalNAc6S
# In short: as §1
# [8] = target: Neu5Ac(a2-3)Gal(b1-4)GlcNAc(b1-3)Gal(b1-4)[Fuc(a1-3)]GlcNAc
# In short: as §1
# [9] = target: Neu5Ac(a2-3)Gal(b1-4)[Fuc(a1-3)]GlcNAc(b1-3)GalNAc
# In short: as §1
# [10] = target: Neu5Ac(a2-3)Gal(b1-4)[Fuc(a1-3)]GlcNAc(b1-6)[Gal(b1-3)]GalNAc
# In short: as §1
# [11] = target: Neu5Ac(a2-6)Gal(b1-4)GlcNAc(b1-2)Man
# In short: as §1
# [12] = target: Neu5Ac(a2-6)Gal(b1-4)GlcNAc(b1-2)Man(a1-3)Man(b1-4)GlcNAc(b1-4)GlcNAc
# In short: as §1
# [13] = target: Neu5Ac(a2-6)Gal(b1-4)GlcNAc(b1-2)Man(a1-3)[Gal(b1-4)GlcNAc(b1-2)Man(a1-6)]Man(b1-4)GlcNAc(b1-4)GlcNAc
# In short: as §1
# [14] = target: Neu5Ac(a2-6)Gal(b1-4)GlcNAc(b1-2)Man(a1-6)[Man(a1-3)]Man(b1-4)GlcNAc(b1-4)GlcNAc
# In short: as §1
# [15] = target: Neu5Ac(a2-6)Gal(b1-4)GlcNAc(b1-2)[Neu5Ac(a2-6)Gal(b1-4)GlcNAc(b1-4)]Man(a1-3)[GlcNAc(b1-4)][Neu5Ac(a2-6)Gal(b1-4)GlcNAc(b1-2)[Neu5Ac(a2-6)Gal(b1-4)GlcNAc(b1-6)]Man(a1-6)]Man(b1-4)GlcNAc(b1-4)GlcNAc
# In short: as §1
# [16] = target: Neu5Ac(a2-6)Gal(b1-4)GlcNAc(b1-3)Gal(b1-4)GlcNAc(b1-2)Man(a1-3)[Neu5Ac(a2-6)Gal(b1-4)GlcNAc(b1-3)Gal(b1-4)GlcNAc(b1-2)Man(a1-6)]GalNAc
# In short: as §1
# [17] = target: Neu5Ac(a2-6)Gal(b1-4)GlcNAc(b1-6)[Gal(b1-3)GlcNAc(b1-3)]Gal(b1-4)Glc
# In short: as §1
# Neu5Ac(a2-6)GalNAc = target: Neu5Ac(a2-6)GalNAc
# In short: as §1
# [18] = target: Neu5Ac(a2-6)GalNAc(b1-4)GlcNAc6S
# In short: as §1
# [19] = target: Neu5Ac(a2-8)Neu5Ac(a2-8)Neu5Ac(a2-3)[GalNAc(b1-4)]Gal(b1-4)Glc
# In short: as §1
# [20] = target: Neu5Gc(a2-8)Neu5Ac(a2-3)Gal(b1-4)GlcNAc
# In short: as §1
binder,measurement,setting,value
SP16664D-bth-476-27-476 (Bacteroides thetaiotaomicron) (protein) DDLEVGKNIDESAYSGIYENNAYLRDGKSNLVSKVVELHGETYATTVKMGLSKTPNTATSAKVKIDAAYLETYNKAHNTDFALYPQDLVTFANEGILTVNANTKSAEVEMTIRAGEGLQEDKTYAIPVAISDQSSDITIKDEDAKHCIYLVKDMRNAGDAYKGEGVMQGYLFFEVNDVNPLNTLSFQLENGKLLWDVVVLFAANINYDAEAGRPRVQCNPNVQYLLDNNETLLQPLRRRGVKVLLGLLGNHDITGLAQLSEQGAKDFAREVAQYCKAYNLDGVNYDDEYSNSPDLSNPSLTNPSTAAAARLCYETKQAMPDKLVTVFDWGQMYGVATVDGVDAKEWIDIVVANYGSAAYPIGQMTKKQCSGISMEFNLGGGGSLSASKAQSMIDGGYGWFMGFAPSPAKYGSVFSRLQGGGEVLYGSNVAAPTIFYKKNDPTPYKYPDDL,glycan array binding signal (z-score),[1],-0.123
same,glycan array binding signal (z-score),Gal6S(b1-4)Glc6S,0.344
same,glycan array binding signal (z-score),GalNAc(b1-3)Gal,-0.159
same,glycan array binding signal (z-score),GalNAc3S(b1-4)GlcNAc,-0.345
same,glycan array binding signal (z-score),GlcA(b1-3)GlcNAc,-0.153
same,glycan array binding signal (z-score),[2],-0.259
same,glycan array binding signal (z-score),[3],-0.185
same,glycan array binding signal (z-score),[4],0.054
same,glycan array binding signal (z-score),[5],-0.18
same,glycan array binding signal (z-score),[6],-0.212
same,glycan array binding signal (z-score),Neu5Ac(a2-3)Gal,-0.156
same,glycan array binding signal (z-score),[7],-0.227
same,glycan array binding signal (z-score),[8],0.058
same,glycan array binding signal (z-score),[9],0.765
same,glycan array binding signal (z-score),[10],9.86
same,glycan array binding signal (z-score),[11],-0.235
same,glycan array binding signal (z-score),[12],-0.117
same,glycan array binding signal (z-score),[13],2.55
same,glycan array binding signal (z-score),[14],3.75
same,glycan array binding signal (z-score),[15],2.38
same,glycan array binding signal (z-score),[16],1.28
same,glycan array binding signal (z-score),[17],-0.349
same,glycan array binding signal (z-score),Neu5Ac(a2-6)GalNAc,-0.006
same,glycan array binding signal (z-score),[18],-0.065
same,glycan array binding signal (z-score),[19],2.53
same,glycan array binding signal (z-score),[20],-0.114
